Reference: PubChem BioAssay (NCI)
This is part of a sample that, as a whole, favours compounds with a hit. Of some 79,000 tested, about 15% had one in any assay. Rule as the data show it: active = growth inhibition above about 70%; inactive = the rest.

Experiments:
[1] = NCI Yeast Anticancer Drug Screen. Data for the rad52 strain (AID 147);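 also: 0% = growth of vehicle-treated control cultures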; conditions: S. cerevisiae rad52 mutant growth inhibition, active compounds read high
In short: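 Here a repair-compromised yeast strain receives each compound; its growth is then quantified and normalised to vehicle-only controls.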

[2] = NCI Yeast Anticancer Drug Screen. Data for the wt1 strain (AID 149);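 also: 0% = growth of vehicle-treated wt1 cultures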; conditions: S. cerevisiae wt1 strain (SPY 50644) growth inhibition, active compounds read high
In short: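 Using yeast strain wt1, compound-induced growth inhibition was determined against vehicle-treated cultures.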

[3] = NCI Yeast Anticancer Drug Screen. Data for the rad50EPP+ strain (AID 151);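 also: 0% = growth of vehicle-treated control cultures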; conditions: S. cerevisiae rad50 mutant strain, active compounds read high
In short: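 Read-out is yeast growth inhibition relative to vehicle; cells used were the rad50EPP+ strain.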

[4] = NCI Yeast Anticancer Drug Screen. Data for the mgt1 strain (AID 153); conditions: S. cerevisiae mgt1 mutant growth inhibition, active compounds read high
In short: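 Measured: inhibition of mgt1 yeast growth by compound, normalized to vehicle-treated cultures.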

[5] = NCI Yeast Anticancer Drug Screen. Data for the rad50 strain (AID 155);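 also: 0% = growth of vehicle-only cultures of the same strain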; conditions: S. cerevisiae rad50 strain growth inhibition, active compounds read high
In short: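 Relative growth inhibition (compound vs vehicle) was measured in yeast with a defined repair-gene alteration.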

[6] = NCI Yeast Anticancer Drug Screen. Data for the mec2-1 strain (AID 157); conditions: S. cerevisiae mec2-1 strain, active compounds read high
In short: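 Using mec2-1 yeast: add compound, measure growth, express inhibition versus vehicle-treated cultures.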

[7] = NCI Yeast Anticancer Drug Screen. Data for the rad14 strain (AID 159);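 also: 0% = growth of vehicle-treated control cultures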; conditions: S. cerevisiae rad14 strain growth inhibition, active compounds read high
In short: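 Screen for anticancer potential: a yeast strain altered in DNA damage repair is grown with compound, and reduced growth is quantified against vehicle controls.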

[8] = NCI Yeast Anticancer Drug Screen. Data for the sgs1 mgt1 strain (AID 161);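 also: 0% = growth of cultures given vehicle only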; conditions: S. cerevisiae sgs1 mgt1 strain, active compounds read high
In short: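 Percent growth inhibition was derived by comparing compound-exposed mutant yeast with vehicle-exposed cultures. The strain carries alterations in DNA damage repair.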

[9] = NCI Yeast Anticancer Drug Screen. Data for the CLN2oe strain (AID 163);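 also: 0% = growth of vehicle-only control cultures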; conditions: S. cerevisiae CLN2oe strain, active compounds read high
In short: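 Whole-cell yeast growth assay. A strain engineered for altered cell-cycle control received compound, and inhibition relative to vehicle-treated cultures was recorded.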

[10] = NCI Yeast Anticancer Drug Screen. Data for the cln2 rad14 strain (AID 165);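 also: 0% = growth equal to vehicle treated cultures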; conditions: S. cerevisiae cln2 rad14 strain, active compounds read high
In short: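 Yeast strain cln2 rad14, bearing defects in cell cycle control and DNA repair, serves as the test system; values reflect growth inhibition compared with vehicle.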

[11] = NCI Yeast Anticancer Drug Screen. Data for the bub3 strain (AID 167); conditions: S. cerevisiae bub3 mutant strain, active compounds read high
In short: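 Screening used yeast with an engineered genetic alteration affecting cell cycle control. Compound-exposed cultures were compared with vehicle cultures, and reduced growth was taken as inhibition.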

[12] = NCI Yeast Anticancer Drug Screen. Data for the wt2 strain (AID 169);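 also: 0% = growth of vehicle-treated yeast cultures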; conditions: S. cerevisiae wt2 strain growth inhibition, active compounds read high
In short: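 Treated yeast vs. vehicle-treated yeast: growth inhibition determined.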

[13] = NCI Yeast Anticancer Drug Screen. Data for the mlh1 strain (AID 171);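 also: 0% = growth of vehicle-treated control cultures of the same strain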; conditions: S. cerevisiae mlh1 strain growth inhibition, active compounds read high
In short: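 A yeast strain with a defined genetic lesion serves as the test organism. Cultures receive compound or vehicle, and growth is measured.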

[14] = NCI Yeast Anticancer Drug Screen. Data for the sgs1 strain (AID 173);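 also: 0% = growth of vehicle-only control cultures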; conditions: S. cerevisiae sgs1 mutant, active compounds read high
In short: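 A genetically defined yeast mutant is incubated with the test compound, and its growth is compared to that of the same strain given vehicle.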

[15] = NCI Yeast Anticancer Drug Screen. Data for the mlh1 rad18 strain (AID 175); conditions: S. cerevisiae mlh1 rad18 strain growth inhibition, active compounds read high
In short: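 Steps: expose repair-defective yeast to compound; measure growth; express inhibition against vehicle-treated controls.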

[16] = NCI Yeast Anticancer Drug Screen. Data for the rad18 strain (AID 177); conditions: S. cerevisiae rad18 mutant growth inhibition, active compounds read high
In short: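 Measured value is growth inhibition of a yeast strain bearing a DNA repair alteration, referenced to vehicle-treated cells.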

[17] = at 5.0 µM (retest, dose inferred, filed as 0.5)
[18] = at 50.0 µM (retest, dose inferred, filed as 5.0)

Measured: growth inhibition

CCN(CC)CCCNc1ccc([N+](=O)[O-])c2nc3ccc(OC)cc3c(NCCCN(CC)CC)c12
inactive: [1]; at 1.2 µM 15% | [1]; at 3.7 µM 6% | [1]; at 11.0 µM 9% | [1]; at 33.0 µM 11% | [1]; at 100.0 µM 19% | [2]; at 1.2 µM -81% | [2]; at 3.7 µM 0% | [2]; at 11.0 µM -2% | [2]; at 33.0 µM -2% | [2]; at 100.0 µM 0% | [3]; at 1.2 µM 0% | [3]; at 3.7 µM 3% | [3]; at 11.0 µM 4% | [3]; at 33.0 µM 9% | [3]; at 100.0 µM 13% | [4]; at 1.2 µM 2% | [4]; at 3.7 µM 2% | [4]; at 11.0 µM 3% | [4]; at 33.0 µM 1% | [4]; at 100.0 µM 1% | [5]; at 1.2 µM -2% | [5]; at 3.7 µM -1% | [5]; [17] 23% | [5]; at 11.0 µM -1% | [5]; at 33.0 µM 4% | [5]; [18] 18% | [5]; at 50.0 µM 66.5% | [5]; at 100.0 µM 9% | [6]; at 1.2 µM -1% | [6]; at 3.7 µM 2% | [6]; [17] 6% | [6]; at 11.0 µM -2% | [6]; at 33.0 µM 1% | [6]; [18] 26% | [6]; at 50.0 µM 5.05% | [6]; at 100.0 µM 1% | [7]; at 1.2 µM -1% | [7]; at 3.7 µM 0% | [7]; at 11.0 µM -1% | [7]; at 33.0 µM 0% | [7]; at 100.0 µM 1% | [8]; [17] -8% | [8]; [18] 20% | [8]; at 50.0 µM 13% | [9]; at 1.2 µM -10% | [9]; at 3.7 µM -9% | [9]; at 11.0 µM -4% | [9]; at 33.0 µM -6% | [9]; at 100.0 µM -2% | [10]; [17] 43% | [10]; [18] 57% | [10]; at 50.0 µM 24.8% | [11]; at 1.2 µM -6% | [11]; at 3.7 µM -7% | [11]; [17] 14% | [11]; at 11.0 µM -7% | [11]; at 33.0 µM -6% | [11]; [18] 6% | [11]; at 50.0 µM 13.4% | [11]; at 100.0 µM -4% | [12]; at 1.2 µM -2% | [12]; at 3.7 µM 0% | [12]; at 11.0 µM 1% | [12]; at 33.0 µM -1% | [12]; at 100.0 µM 0% | [13]; at 1.2 µM 0% | [13]; at 3.7 µM -2% | [13]; at 11.0 µM 0% | [13]; at 33.0 µM -2% | [13]; at 100.0 µM -1% | [14]; at 1.2 µM 2% | [14]; at 3.7 µM 5% | [14]; at 11.0 µM 2% | [14]; at 33.0 µM 1% | [14]; at 100.0 µM 1% | [15]; [17] 13% | [15]; [18] 37% | [15]; at 50.0 µM 0.2% | [16]; at 1.2 µM 0% | [16]; at 3.7 µM 0% | [16]; at 11.0 µM 6% | [16]; at 33.0 µM 4% | [16]; at 100.0 µM 7%
